esBAF inh = SWI/SNF esBAF complex inhibition | mouse ES cells, Bmi1-luciferase knock-in reporter, 24 h; 100% = twice the neutral-well signal | reporter increase, % at 12.5 µM | hit rate 2% among 350,000; in the data active = activation above about 40%;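 note: 0% = median of the plate's neutral control wells and 100% = double that signal; a rise in the Bmi1 reporter signal indicates esBAF inhibition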
dFosB activator = mouse delta FosB homodimer activation. P13346. AID 493131. activation, % at 25 µM. purified delta FosB, TAMRA-CDK5 oligo fluorescence polarization; percent of positive-control signal above neutral wells. hit rate 0.99% among 340,000;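 active = mean activation above about 17%, with every replicate also reaching it, limit read from the data, passing the limit was not always enough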
Target sequence (P13346 whole entry, looked up): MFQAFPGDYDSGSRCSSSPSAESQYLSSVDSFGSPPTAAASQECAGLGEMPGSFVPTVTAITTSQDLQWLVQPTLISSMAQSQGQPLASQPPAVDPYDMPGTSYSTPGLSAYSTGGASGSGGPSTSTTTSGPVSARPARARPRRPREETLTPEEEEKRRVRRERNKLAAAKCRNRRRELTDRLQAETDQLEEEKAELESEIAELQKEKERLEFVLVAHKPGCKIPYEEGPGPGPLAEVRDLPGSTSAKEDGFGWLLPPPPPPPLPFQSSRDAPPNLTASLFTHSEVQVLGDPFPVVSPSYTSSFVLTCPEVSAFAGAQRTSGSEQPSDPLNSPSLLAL
DYRK1A inh = Dyrk1A (rat) kinase inhibition; inhibition, % at 12.5 µM; hit rate 0.43% among 310,000; AID 504441; Q63470; ADP-Glo luminescence, NFATc1 peptide; in the data active = inhibition above about 50%;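 note: plate controls were vehicle with enzyme for no effect and no enzyme for full effect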
CDK5 p35 inh = blocks human CDK5/p35 kinase activity | Q00535+Q15078 | Recombinant CDK5/p35, ADP-Glo luminescence, 60 min | inhibition, % at 10 µM | hit rate 0.01% among 330,000;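 active = highest replicate inhibition of at least 50% and at least 75% of replicates reaching 50%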;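 note: plate controls were DMSO neutral control for no effect and GW8510 at 10 µM for full effect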
Rtt109 Vps75 = blocks Candida albicans Rtt109/Vps75 acetyltransferase activity; Q5AAJ8; purified Rtt109/Vps75, ThioGlo CoA-SH fluorescence, 4 h; inhibition, % at 34.9 µM; hit rate 0.16% among 330,000;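 active = inhibition of at least 50% in every replicate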
SMARCA2 activ = increases SMARCA2 function in MMTV reporter cells; MG213 cells, MMTV-luciferase reporter, dexamethasone, overnight; hit rate 1% among 370,000; activation, % at 9.1 µM; in the data active = activation above about 7.8%;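 note: 0% = vehicle wells and 100% = reference activator wells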
SMARCA2 conf = confirmation of SMARCA2 (BRM) function activators; shares compounds with SMARCA2 activ; MG213 cells, MMTV-luciferase with dexamethasone, luminescence, overnight; MG213 cells expressing E1A, Rb sequestered; DMSO wells 0%, reference activator 100%; activation, % at 9.1 µM; hit rate 30% among 3,500; AID 652260;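 active = activation above its plate's cutoff, the mean activation of tested wells plus 3 SD, cut at about 7.9% in these data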
VP16 Luc act = counter-screen for SMARCA2 activators: GAL4-VP16 luciferase reporter activation. shares compounds with SMARCA2 activ. HEK293 GAL4-VP16 pG5luc reporter, luciferase luminescence; scaled: DMSO wells 0%, SAHA wells 100%. activation, % at 9.1 µM. hit rate 41% among 3,500;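 active = activation above the solvent-only control well mean plus 3 SD, averaged across control plates, cut at about 5.2% in these data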
* marks the source's active call; other numbers are inactive results; ? = inconclusive; nt = not tested or not shown. Sampled rows, rich in hits. Any-hit rate of the full collection: about 3.2%.

SMILES	esBAF inh	dFosB activator	DYRK1A inh	CDK5 p35 inh	Rtt109 Vps75	SMARCA2 activ	SMARCA2 conf	VP16 Luc act
NC(=O)c1sc2nc(-c3ccccc3)ccc2c1N	77*	-17	3	-1	-4	8.1*	7	10*
O=C(CCN1CCCCC1)NCC[C@H]1CC[C@@H](NC(=O)C2CC2)[C@H](CO)O1	2	nt	nt	nt	nt	nt	nt	nt
C[C@H](CO)N1C[C@H](C)[C@H](CN(C)C(=O)Nc2ccc(C(F)(F)F)cc2)Oc2c(NS(=O)(=O)c3ccc(F)cc3)cccc2C1=O	16	nt	nt	nt	nt	nt	nt	nt
O=C(COC(=O)c1ccccc1)NC12CC3CC(CC(C3)C1)C2	-6	-4	-6	-1	0	3	nt	nt
C[C@@H]1CCCCO[C@H](CN(C)C(=O)CCC(F)(F)F)[C@@H](C)CN([C@@H](C)CO)C(=O)c2cc(NS(=O)(=O)c3ccccc3)ccc2O1	6	nt	nt	nt	nt	nt	nt	nt
CC(CCc1ccccc1)NCC(O)c1ccc(O)c(C(N)=O)c1 (configuration not stated)	1	-9	0	-2	-6	2	nt	nt
C[C@@H]1CCCCO[C@H](CN(C)C(=O)Nc2cccc3ccccc23)[C@H](C)CN([C@H](C)CO)C(=O)c2cc(N(C)C)ccc2O1	-1	nt	nt	nt	nt	nt	nt	nt
CCCCCCCCCc1conc1C(=O)/C=C/c1oc2c(c1C)CCC(C)C2 (configuration not stated)	nt	nt	nt	nt	nt	9.0*	-7	0
COc1ccc(C)cc1NC(=O)c1ccccc1NS(=O)(=O)c1cccc2cccnc12	0	-7	-5	nt	-26	8.1*	-3	-1
CC(C)C(=O)Nc1ccc(C(=O)N/N=C/c2cc(Br)cc(Br)c2O)cc1	nt	13	-4	0	-6	11*	-2	-1
CCCNC(=O)N1[C@@H]2CN(C(=O)Nc3ccc(F)cc3)c3ccccc3[C@@H]2[C@@H]1CO	4	nt	nt	nt	nt	nt	nt	nt
Cc1ccc(-n2c(C)cc(-c3csc(N)n3)c2C)cc1	nt	11	-6	0	9	12*	-10	-1
CS(=O)(=O)N1[C@@H]2Cn3c(ccc(C4=CCCCC4)c3=O)[C@H]1[C@@H](C(=O)N1CCCCC1)[C@@H]2CO	1	nt	nt	nt	nt	nt	nt	nt
Cc1cc(-c2csc(N)n2)c(C)n1C	-9	0	1	1	16	-1	nt	nt
CC1CCC/C(=C\Nc2ccc(O)cc2)C1=O (configuration not stated)	33	-13	-3	2	7	-3	nt	nt
Cc1ncc(CO)c(/C=N/NC(=S)Nc2ccc(F)cc2)c1O	5	-6	3	-2	-2	-3	nt	nt
CC(=O)c1ccc(NC(=O)/C(Cl)=C/c2ccccc2)cc1	nt	8	10	2	-2	9.7*	13*	12*
CCc1nnc(NC(=O)CSc2ccc(-c3nc4ccc(C)cc4[nH]3)cn2)s1	nt	?	0	-1	-8	8.7*	8.4*	12*
O=C(Nc1cccc(F)c1)c1ccc(-c2ccccc2C(F)(F)F)o1	nt	nt	nt	nt	nt	1	nt	nt
O=C(CC1C(=O)CCCC1=O)c1ccccc1	nt	-1	1	-1	2	8.6*	8.1*	2
C[C@@H]1CN([C@H](C)CO)C(=O)c2cc(NS(=O)(=O)c3cn(C)cn3)ccc2O[C@H]1CN(C)S(C)(=O)=O	8	nt	nt	nt	nt	nt	nt	nt
C#CCOCCOCCOCCNc1nc(N2CCN(C(=O)[C@H](Cc3ccc(O)cc3)n3cc([C@@H](N)CC(C)C)nn3)CC2)nc(N2CCN(C(=O)[C@H](Cc3cc4ccccc4[nH]3)n3cc([C@@H](N)CC(C)C)nn3)CC2)n1	nt	nt	nt	nt	nt	-1	nt	nt
COc1ccccc1NS(=O)(=O)c1cccc(NC(=O)c2cc3ccccc3oc2=O)c1	nt	-1	-4	2	4	8.1*	4	9.5*
Cc1cc(C)c(NC(=O)Nc2ccccc2)c(Cl)c1	nt	-4	2	1	-7	-3	nt	nt
Nc1c(C(=O)c2ccc(Br)cc2)oc2ccccc12	nt	-2	4	0	-5	2	nt	nt
CC1Cc2ccccc2N1S(=O)(=O)c1cnc[nH]1 (configuration not stated)	-3	-4	3	0	1	0	nt	nt

Screening results deposited in PubChem by several laboratories.
